PubChem BioAssay
Calls of active or inactive are those of the source.

What was measured:
[1] = small molecules captured by biotinylated probe aFSTL3 – biochemical, small-molecule microarray, fluorescence 635/667, stem cell growth factor project, primary screen (AID 1064); conditions: higher = more signal;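 further: measures binding of the biotinylated anti-FSTL3 antibody to printed compounds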
[2] = binders from COS7 lysate, DM2A8 probe, primary screen, torsin A project, cell lysate, small-molecule microarray, fluorescence 635/667 (AID 1065); conditions: higher = more signal, COS7 lysate expressing mutant human TOR1A
[3] = small molecules captured by biotinylated probe aFGF2 – biochemical, small-molecule microarray, fluorescence 635/667, stem cell growth factor project, primary screen (AID 1067); conditions: higher = more signal;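 further: measures binding of biotinylated aFGF2 protein to printed compounds on slides; z-score merges feature fluorescence and signal-to-noise across triplicate slides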
[4] = small molecules captured by biotinylated probe aFGF10 – biochemical, small-molecule microarray, fluorescence 635/667, stem cell growth factor project, primary screen (AID 1071); conditions: higher = more signal;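 further: score merges 667 nm spot intensity and signal to noise from triplicate slides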
[5] = target: Neurogenic locus notch homolog protein 2 (Homo sapiens) (UniProt Q04721); test: small molecules binding Notch2 protein – biochemical, small-molecule microarray, 635 nm fluorescence, stem cell growth factors, primary screen (AID 1073); conditions: higher = more signal
[6] = target: Pro-neuregulin-1, membrane-bound isoform (Homo sapiens) (UniProt Q02297); test: small molecules binding neuregulin-1 protein – biochemical, small-molecule microarray, fluorescence 635/667, psychiatric disease protein project, primary screen (AID 1075); conditions: NRG1 binding, 635 nm fluorescence, higher = more signal;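 further: score combines 667 nm spot fluorescence with signal to noise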
Chain of Pro-neuregulin-1, membrane-bound isoform (Homo sapiens) (Q02297 whole entry, looked up, the tested form may be a part, canonical isoform): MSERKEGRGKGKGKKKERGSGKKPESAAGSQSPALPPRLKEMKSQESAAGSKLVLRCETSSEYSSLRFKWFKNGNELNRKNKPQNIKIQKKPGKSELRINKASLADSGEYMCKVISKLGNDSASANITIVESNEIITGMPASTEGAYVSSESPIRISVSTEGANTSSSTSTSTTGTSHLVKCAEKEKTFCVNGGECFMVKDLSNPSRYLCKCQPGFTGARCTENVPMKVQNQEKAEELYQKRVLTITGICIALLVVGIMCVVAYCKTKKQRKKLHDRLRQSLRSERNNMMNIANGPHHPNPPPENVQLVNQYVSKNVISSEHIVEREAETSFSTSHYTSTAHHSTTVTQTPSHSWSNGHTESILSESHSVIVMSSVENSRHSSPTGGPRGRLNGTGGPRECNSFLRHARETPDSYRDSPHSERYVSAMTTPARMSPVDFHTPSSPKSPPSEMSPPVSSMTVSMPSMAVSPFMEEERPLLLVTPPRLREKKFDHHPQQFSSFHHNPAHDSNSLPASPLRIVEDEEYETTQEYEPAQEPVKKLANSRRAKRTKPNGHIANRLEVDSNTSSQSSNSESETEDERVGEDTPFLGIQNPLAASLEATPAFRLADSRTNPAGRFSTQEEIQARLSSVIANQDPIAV

[7] = test system: Neuregulin-1 EGF-like domain; test: small molecules binding NRG1 EGF domain – biochemical, small-molecule microarray, 635 nm fluorescence, primary screen (AID 1081); conditions: higher = more signal;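 further: binding of the protein to compounds printed on small-molecule microarray slides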
[8] = FRG1 expression reporter modulators in myotubes – cell-based, C2C12 myotubes, firefly/Renilla luciferase, luminescence, FRG1 inhibition for FSHD, primary screen (AID 1084); conditions: FRG1 promoter luciferase, higher = more signal, called active from +8 up or from −8 down
[9] = small molecules captured by biotinylated probe aFST – biochemical, small-molecule microarray, fluorescence 635/667, stem cell growth factor project, primary screen (AID 1086); conditions: higher = more signal;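 further: score merges 667 nm fluorescence with signal-to-noise of each printed compound spot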
[10] = binders of probe aHhip on microarray, primary screen, stem cell growth factor project, biochemical, small-molecule microarray, fluorescence 635/667 (AID 1087); conditions: higher = more signal;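 further: score merges spot fluorescence at 667nm with spot signal to noise ratio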
[11] = test system: PRMT1 (protein arginine N-methyltransferase 1); test: small molecules binding arginine methyltransferase PRMT1 – biochemical, small-molecule microarray, 635 nm fluorescence, primary screen (AID 1088); conditions: higher = more signal;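 further: binding of Prmt1 protein to compounds spotted on small-molecule microarray slides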
[12] = growth effects on S. cerevisiae YJM789 – YJM789 clinical isolate, OD600, 24 h, basal, primary screen (AID 1089); conditions: higher = more signal, called active from +8 up or from −8 down;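 further: growth of clinical yeast isolate S. cerevisiae YJM 789 seeded 1000 cells per well; test concentration not given here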
[13] = S. pombe growth modifiers, basal conditions – strain 972, OD600, 24 h, no modulator, primary screen (AID 1090);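 further: basal condition with compound alone and no growth modifier present; test concentration not given here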; conditions: S. pombe 972 growth, higher = more signal, called active from +8 up or from −8 down
[14] = budding yeast growth modifiers under rapamycin – strain BY4716, OD600, 96 h, primary screen (AID 1091); further: test concentration not given here; conditions: S. cerevisiae BY4716 + rapamycin, higher = more signal, called active from +8 up or from −8 down
[15] = target: Torsin-1A-interacting protein 2 (Homo sapiens) (UniProt Q8NFQ8); test: small molecules binding lysate-expressed LULL1 – cell lysate, human LULL1 lysate, 635/667 nm fluorescence, primary screen (AID 1092); conditions: small-molecule microarray, hLULL1 lysate binding, 635 nm fluorescence; higher = more signal;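 further: probe is lysate of COS7 cells overexpressing human LULL1; score merges per-feature 667 nm fluorescence with signal-to-noise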
Chain of Torsin-1A-interacting protein 2 (Homo sapiens) (Q8NFQ8 whole entry, looked up): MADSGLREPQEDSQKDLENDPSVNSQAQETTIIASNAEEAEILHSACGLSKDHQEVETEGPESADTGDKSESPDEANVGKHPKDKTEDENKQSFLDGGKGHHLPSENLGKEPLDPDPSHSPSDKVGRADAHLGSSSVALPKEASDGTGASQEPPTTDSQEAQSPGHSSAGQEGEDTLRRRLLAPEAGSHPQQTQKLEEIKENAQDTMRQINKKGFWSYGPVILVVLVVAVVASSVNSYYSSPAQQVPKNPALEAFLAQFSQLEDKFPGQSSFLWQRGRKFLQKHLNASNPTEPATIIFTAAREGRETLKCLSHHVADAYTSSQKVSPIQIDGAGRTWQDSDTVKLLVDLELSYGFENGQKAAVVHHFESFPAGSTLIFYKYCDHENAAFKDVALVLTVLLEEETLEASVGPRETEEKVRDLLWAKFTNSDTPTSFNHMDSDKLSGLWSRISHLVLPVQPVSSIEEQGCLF

[16] = optical density change of DRC41 E. coli – strain DRC41, OD650, 24 h, E. coli filamentation project, primary screen (AID 1093);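 further: MC1000 strain lacking acrAB efflux and sulA so SOS filamentation is blocked; test concentration not given here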; conditions: E. coli DRC41 growth, higher = more signal, called active from +8 up or from −8 down
[17] = probe aLefty2 binding to arrayed compounds – biochemical, biotinylated probe, 635/667 nm fluorescence, primary screen (AID 1094); conditions: small-molecule microarray, higher = more signal;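 further: score merges spot fluorescence near 667 nm with spot signal-to-noise ratio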
[18] = test system: Noggin (protein binding on small-molecule microarray); test: small molecules binding Noggin protein – biochemical, 635/667 nm fluorescence, primary screen (AID 1095); conditions: 635 nm fluorescence, higher = more signal;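 further: score merges 667 nm feature fluorescence with signal to noise over triplicate slides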
[19] = target: Neurogenic locus notch homolog protein 3 (Homo sapiens) (UniProt Q9UM47); test: small molecules binding NOTCH3 protein – biochemical, 635/667 nm fluorescence, primary screen (AID 1096); conditions: small-molecule microarray, 635 nm fluorescence, higher = more signal
Chain of Neurogenic locus notch homolog protein 3 (Homo sapiens) (Q9UM47 whole entry, looked up): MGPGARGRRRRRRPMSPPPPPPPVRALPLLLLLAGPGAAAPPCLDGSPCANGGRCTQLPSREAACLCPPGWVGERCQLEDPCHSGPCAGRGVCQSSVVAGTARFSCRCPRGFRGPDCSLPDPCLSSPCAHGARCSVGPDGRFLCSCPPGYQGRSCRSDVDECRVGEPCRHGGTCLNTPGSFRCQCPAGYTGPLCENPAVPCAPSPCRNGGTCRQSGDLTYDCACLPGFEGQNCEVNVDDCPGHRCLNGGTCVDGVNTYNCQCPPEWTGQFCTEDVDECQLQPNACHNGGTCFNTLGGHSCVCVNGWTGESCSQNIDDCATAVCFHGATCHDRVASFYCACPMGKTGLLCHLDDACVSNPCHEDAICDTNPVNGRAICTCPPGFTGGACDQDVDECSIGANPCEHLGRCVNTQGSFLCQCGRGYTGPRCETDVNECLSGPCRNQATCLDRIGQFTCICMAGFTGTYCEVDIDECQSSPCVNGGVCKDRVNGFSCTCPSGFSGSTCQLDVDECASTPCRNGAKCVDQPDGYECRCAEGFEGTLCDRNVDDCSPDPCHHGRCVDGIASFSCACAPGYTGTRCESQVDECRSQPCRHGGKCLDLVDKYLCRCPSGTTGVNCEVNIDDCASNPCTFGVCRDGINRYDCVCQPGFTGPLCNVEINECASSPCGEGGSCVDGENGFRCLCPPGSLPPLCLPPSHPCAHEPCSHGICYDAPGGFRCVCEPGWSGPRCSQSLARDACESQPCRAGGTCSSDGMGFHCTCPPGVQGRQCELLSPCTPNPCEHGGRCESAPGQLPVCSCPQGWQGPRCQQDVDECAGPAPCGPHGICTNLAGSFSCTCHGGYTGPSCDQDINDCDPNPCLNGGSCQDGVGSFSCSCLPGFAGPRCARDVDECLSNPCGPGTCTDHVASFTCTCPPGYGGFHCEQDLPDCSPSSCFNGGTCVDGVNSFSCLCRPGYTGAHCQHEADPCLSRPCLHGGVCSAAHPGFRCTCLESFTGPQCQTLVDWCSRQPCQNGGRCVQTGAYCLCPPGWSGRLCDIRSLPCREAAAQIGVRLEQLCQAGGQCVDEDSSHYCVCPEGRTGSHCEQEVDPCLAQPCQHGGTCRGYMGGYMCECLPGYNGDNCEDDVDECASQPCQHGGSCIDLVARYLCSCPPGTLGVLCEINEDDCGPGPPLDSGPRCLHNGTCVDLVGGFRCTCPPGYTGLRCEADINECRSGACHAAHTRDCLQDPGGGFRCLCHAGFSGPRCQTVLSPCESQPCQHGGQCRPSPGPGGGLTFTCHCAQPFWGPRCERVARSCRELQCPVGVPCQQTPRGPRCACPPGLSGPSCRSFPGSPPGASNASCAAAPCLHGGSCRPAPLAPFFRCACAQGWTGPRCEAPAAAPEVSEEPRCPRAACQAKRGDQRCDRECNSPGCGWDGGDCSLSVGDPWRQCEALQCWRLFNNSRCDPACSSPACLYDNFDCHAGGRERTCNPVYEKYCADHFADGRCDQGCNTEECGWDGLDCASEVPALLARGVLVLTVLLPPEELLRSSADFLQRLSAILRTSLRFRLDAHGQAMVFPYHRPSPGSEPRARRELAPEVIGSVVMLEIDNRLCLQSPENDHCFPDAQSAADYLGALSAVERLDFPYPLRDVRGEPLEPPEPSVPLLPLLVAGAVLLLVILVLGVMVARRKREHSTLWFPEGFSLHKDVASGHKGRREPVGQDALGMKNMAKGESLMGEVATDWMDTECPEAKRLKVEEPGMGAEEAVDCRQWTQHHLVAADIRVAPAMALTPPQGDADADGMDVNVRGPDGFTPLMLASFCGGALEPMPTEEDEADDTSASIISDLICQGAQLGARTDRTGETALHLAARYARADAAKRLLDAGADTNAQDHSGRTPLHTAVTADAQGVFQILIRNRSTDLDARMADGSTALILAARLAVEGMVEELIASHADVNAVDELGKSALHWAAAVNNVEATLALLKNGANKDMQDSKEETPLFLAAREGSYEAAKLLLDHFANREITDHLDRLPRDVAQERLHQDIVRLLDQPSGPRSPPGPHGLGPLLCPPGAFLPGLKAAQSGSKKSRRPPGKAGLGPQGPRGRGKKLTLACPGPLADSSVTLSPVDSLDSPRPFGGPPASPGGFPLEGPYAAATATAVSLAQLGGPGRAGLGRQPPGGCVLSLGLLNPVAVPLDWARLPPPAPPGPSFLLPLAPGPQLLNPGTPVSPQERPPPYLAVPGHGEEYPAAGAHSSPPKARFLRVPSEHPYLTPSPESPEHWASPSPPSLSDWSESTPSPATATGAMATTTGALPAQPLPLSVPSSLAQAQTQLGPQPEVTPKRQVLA

[20] = probe aEGFR binding to arrayed compounds – biochemical, biotinylated probe, 635/667 nm fluorescence, primary screen (AID 1097); conditions: small-molecule microarray, higher = more signal;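 further: probe is a biotinylated anti-EGFR antibody binding compounds printed on slides; score combines fluorescence near 667 nm and signal to noise of each spot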

SMILES	composite z-score [1]	composite z-score [2]	composite z-score [3]	composite z-score [4]	composite z-score [5]	composite z-score [6]	composite z-score [7]	z-score [8]	composite z-score [9]	composite z-score [10]	composite z-score [11]	z-score [12]	z-score [13]	z-score [14]	composite z-score [15]	z-score [16]	composite z-score [17]	composite z-score [18]	composite z-score [19]	composite z-score [20]
CC(C)C[C@@H]1NC(=O)[C@@H]2C[C@H](C(=O)NCCCCCN)[C@H](c3cccc(OCCO)c3)N2C1=O	0.235	-0.0087	0.0465	0.796	0.128	1.4	1.29	-0.284 (inactive)	0.393	0.28	1.3	-4.39 (inactive)	-0.894 (inactive)	-1.13 (inactive)	2.73	0.758 (inactive)	0.215	0.359	0.244	-0.0549
C=C(CCCC)C(=O)CC[C@H](OC(=O)c1cccnc1)c1ccccc1OCCO	0.453	0.657	-0.0573	0.726	-0.261	-0.113	0.22	1.28 (inactive)	0.0241	0.0505	0.449	-2.23 (inactive)	-2.01 (inactive)	-1.34 (inactive)	-0.0709	0.576 (inactive)	-0.19	0.282	0.214	-0.0656
C=CCOC(=O)[C@H]1[C@@H]2C(=O)O[C@@H](c3ccccc3)[C@@H](c3ccccc3)N2[C@@H](c2ccc(OCCOC(=O)[C@H]3C[C@H]4C(=O)N5CCC[C@H]5C(=O)N4[C@H]3c3ccc(O)cc3)cc2)[C@]12C(=O)Nc1ccccc12	-0.168	0.847	0.0069	0.516	1.47	1.33	1.4	1.31 (inactive)	0.0557	0.0881	1.54	1.31 (inactive)	0.998 (inactive)	3.27 (inactive)	3.03	-0.92 (inactive)	0.0292	0.744	0.938	0.127
Cc1ccc(S[C@]2(C(=O)NCC(C)C)CC(=O)N(Cc3cc(C(F)(F)F)cc(C(F)(F)F)c3)[C@@H]2c2ccc(CO)cc2I)cc1	1.61	-0.367	-0.113	-0.637	-1.1	1.13	0.102	-0.286 (inactive)	0.0584	-0.216	0.714	-1.79 (inactive)	-1.94 (inactive)	0.651 (inactive)	0.736	-0.161 (inactive)	0.31	-2.5	-0.332	-0.0824
C=C(CCCC)C(=O)CC[C@H](OC(C)=O)c1cccc(OCCO)c1	0.137	-0.475	-0.148	-0.177	-1.47	-0.331	-0.159	0.818 (inactive)	-0.463	-0.137	0.554	0.292 (inactive)	-1.84 (inactive)	-0.303 (inactive)	-0.348	0.787 (inactive)	-0.215	-0.848	-0.216	-0.363
CC1CC/C=C\[C@H]2OC34C=CCN(c5ccc(Cl)cc5)C(=O)[C@H]3N(CCO)C(=O)[C@]4(C)C2C(=O)O1 (stereo not given in full)	0.359	0.0741	-0.12	-0.472	-0.749	0.93	0.842	-0.39 (inactive)	-0.448	-0.106	0.517	-1.51 (inactive)	-1.4 (inactive)	-0.528 (inactive)	0.139	0.613 (inactive)	-0.0619	-0.504	0.105	-0.166
C=CCNC(=O)[C@H]1[C@@H]2C(=O)O[C@@H](c3ccccc3)[C@@H](c3ccccc3)N2[C@@H](c2ccc(OCCO)cc2)[C@]12C(=O)Nc1ccc(C#CC3=CCCCC3)cc12	-0.299	0.218	0.0703	0.498	1.05	0.688	1.29	-0.254 (inactive)	0.233	-0.216	1.55	2.28 (inactive)	1.46 (inactive)	4.72 (inactive)	2.89	1.53 (inactive)	-0.109	0.673	1.15	-0.147
CCOC(=O)[C@H]1C/C=C/C[C@H](C(=O)OCC)C(=O)O[C@H]2[C@@H](OC)O[C@H](CO)[C@@H](OC(=O)Nc3cccc(F)c3)[C@@H]2OC1=O	-0.621	-0.125	-0.0766	0.39	0.196	1.21	1.15	0.15 (inactive)	0.0218	-0.444	1.11	1.52 (inactive)	0.268 (inactive)	22.2 (active)	2.94	-0.168 (inactive)	-0.162	0.719	1.02	-0.2
COC(=O)[C@@]1(Cc2ccc(F)cc2)[C@H]2c3cc(C(=O)N(C)C)n(CC4CC4)c3C[C@H]2CN1C(=O)c1ccccc1	2.43	1.04	0.833	1.27	1.58	1.6	1.26	-0.115 (inactive)	2.76	0.741	1.45	0.712 (inactive)	0.877 (inactive)	2.49 (inactive)	3.57	-0.334 (inactive)	1.41	0.506	1.06	0.973
C=CCOC(=O)[C@@H]1[C@H]2C(=O)O[C@H](c3ccccc3)[C@H](c3ccccc3)N2[C@H](c2ccc(OCCOC(=O)[C@@H]3C[C@@H]4C(=O)N[C@@H](Cc5ccccc5)C(=O)N4[C@@H]3c3ccc(O)cc3)cc2)[C@@]12C(=O)Nc1ccc(I)cc12	-0.219	0.602	-0.0944	0.302	0.825	0.612	1.14	1.42 (inactive)	0.11	0.238	1.55	0.607 (inactive)	1.18 (inactive)	4.44 (inactive)	2.06	1.37 (inactive)	-0.135	1.87	1.11	-0.0828
CC(C)C(CO)N1C(=O)[C@@H]2[C@H]3C(=O)OCC=C[C@H]3OC23C=CCN(C(C)C)C(=O)[C@@H]13 (stereo not given in full)	-0.25	-0.615	-0.187	-0.271	-0.142	0.814	-0.677	-0.724 (inactive)	-0.422	-0.374	0.261	0.58 (inactive)	0.38 (inactive)	0.136 (inactive)	1.4	1.99 (inactive)	-0.273	0.503	0.51	-0.194
COc1ccc([Si](C)(C)[C@H]2[C@H](CC(=O)N3CCC[C@H]3CO)O[C@@]3(C(=O)N(Cc4cccc(N5C(=O)c6cccc7cccc5c67)c4)c4ccccc43)[C@@H]2C)cc1	-0.354	-0.0115	0.0686	0.483	0.818	1.77	0.981	-4.24 (inactive)	0.305	0.166	1.56	-0.0977 (inactive)	0.696 (inactive)	-0.15 (inactive)	2.08	-0.0831 (inactive)	0.031	1.57	1.05	-0.0549
C=CCOC(=O)[C@@H]1[C@H]2C(=O)O[C@H](c3ccccc3)[C@H](c3ccccc3)N2[C@H](c2ccc(OCCOC(=O)[C@@H]3C[C@@H]4C(=O)N[C@@H](CCCC[N+](C)(C)C)C(=O)N4[C@@H]3c3cccc(OCCO)c3)cc2)[C@@]12C(=O)Nc1ccc(I)cc12	0.443	0.54	0.0378	0.291	0.872	0.498	1.23	3.07 (inactive)	0.493	-0.117	1.56	1.02 (inactive)	-0.945 (inactive)	0.115 (inactive)	2.94	-0.674 (inactive)	-0.0063	1.47	1.13	0.0321
CC(C)c1ccc(NN2C(C(O)C(c3ccccc3)c3ccccc3)C=CC3C(=O)N(c4ccccc4)C(=O)C32)cc1 (stereo not given)	-0.304	-0.612	0.116	0.903	1.53	1.63	1.26	0.358 (inactive)	1.25	0.452	1.56	0.709 (inactive)	-0.223 (inactive)	1.04 (inactive)	2.63	-2.08 (inactive)	0.0399	0.63	1.06	0.104
C=CCN1C(=O)[C@@]2(O[C@@H](CCO)[C@H]([Si](C)(C)c3ccc(OC)cc3)[C@H]2C)c2cc(NC(=O)c3ccc(OC)cc3)ccc21	-0.114	0.612	-0.0739	-0.0379	0.454	0.213	0.949	-0.797 (inactive)	0.171	-0.0003	1.54	0.411 (inactive)	-2.29 (inactive)	1.02 (inactive)	0.821	0.702 (inactive)	-0.0977	1.37	0.861	-0.159
COC(=O)[C@@]1(Cc2ccc(F)cc2)[C@H]2c3cc(C(=O)N(C)C)n(Cc4ccc(S(C)(=O)=O)cc4)c3C[C@H]2CN1C(=O)c1ccccc1	0.244	0.657	0.209	0.629	1.41	1.79	1.19	0.0659 (inactive)	0.198	0.0274	-0.213	0.304 (inactive)	1.21 (inactive)	0.147 (inactive)	2.23	0.321 (inactive)	0.124	-0.139	0.49	-0.0045
CCCC[C@@H]1C[C@H]1[C@@H](NC(=O)c1ccco1)c1ccc(C(=O)OC)cc1	0.238	-0.0736	-0.124	0.286	-0.253	0.0609	-0.216	-0.0679 (inactive)	0.285	0.379	0.488	-0.152 (inactive)	-1.61 (inactive)	0.06 (inactive)	1.93	-1.53 (inactive)	0.0258	-1.2	-0.64	-0.171
CN(C)C(=O)[C@@]1(Cc2ccccc2CN=[N+]=[N-])N=C(c2ccc(OCCCO)cc2)O[C@H]1c1ccccc1	0.214	-0.163	0.0575	0.663	0.604	1.17	0.91	-2.25 (inactive)	0.46	-0.169	1.32	0.365 (inactive)	0.0586 (inactive)	34.7 (active)	3.32	0.632 (inactive)	0.0561	0.788	0.301	-0.0356
O=C1[C@H]2C=C(Br)[C@H](C[C@@H]2c2ccccc2)[C@@]12CO2	-0.357	0.324	-0.0265	0.328	0.299	-0.406	0.57	1.36 (inactive)	0.0322	-0.0645	0.366	-0.703 (inactive)	-14.7 (active)	-0.973 (inactive)	0.328	-0.779 (inactive)	-0.172	1.36	0.412	-0.156
